# Reference: PubChem BioAssay (EPA / NIEHS)
# “And” between values parts separate entries of the source, which are not always exact repeats. Equal entries are not always repeated. Results filed as inconclusive are left out. Some structures have more than one record in an assay (separate samples or runs), and their calls can disagree. The source made the active and inactive calls. How the source made its calls, unless noted: active means hit-call score of the fitted dose curve at least 0.9, where 1 is the maximum; inactive means score below 0.9.
# What was measured:
# [1] = CCTE_Harrill_HTTr_Viability_MCF7: CCTE's 6-hour Cell Viability Assessment for the High-Throughput Transcriptomics (HTTr) Platform, in MCF-7 cells cultured in DMEM + 10% fetal bovine serum, Harrill Lab (AID 2284010)
# How it was run: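 MCF-7 cells in DMEM + 10% FBS, 384-well, exposed 6 h to an eight-point dilution series. Membrane integrity scored by high-content imaging of propidium iodide exclusion; bidirectional fit versus DMSO.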
# [2] = CCTE_Harrill_HTTr_Apoptosis_MCF7: CCTE's 6-hour Apoptosis Assessment for the High-Throughput Transcriptomics (HTTr) Platform, in MCF-7 cells cultured in DMEM + 10% fetal bovine serum, Harrill Lab (AID 2284011)
# How it was run: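 Cells are dosed with test chemicals at eight concentrations and imaged 6 hours later for caspase-3/7 activity using a green fluorogenic detection reagent. Activity is fitted in both directions against DMSO controls.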
# [3] = CCTE_Harrill_HTTr_CellCount_MCF7: CCTE's Cell Proliferation Assessment for the High-Throughput Transcriptomics (HTTr) Platform, Harrill Lab (AID 2284012; active means hit-call score of the fitted dose curve at least 0.9, where 1 is the maximum;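 further: cells exposed to compound for six hours; intended direction is loss of nuclei count meaning fewer cells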)
# How it was run: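 MCF7 cells exposed 6 hours to an eight-point dilution series; Hoechst-stained nuclei counted by high-content imaging. Bidirectional curve fitting against DMSO baseline.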
# [4] = CCTE_Shafer_MEA_acute_burst_number: CCTE's Neural Acute Assay for Single-Electrode Bursts, Shafer Lab (AID 2284013)
# How it was run: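 Spontaneous network activity of primary rat cortical neurons was recorded extracellularly on microelectrode arrays at 37 C, with 40-min periods before and during exposure to 0.03-40 uM compound on DIV 13 or 15.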
# [5] = CCTE_Shafer_MEA_acute_burst_duration_mean: CCTE's Neural Acute Assay for Mean Burst Duration, Shafer Lab (AID 2284014);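 further: hits are decreases in mean burst duration relative to DMSO controls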
# How it was run: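 Read-out is the per-well percent change in mean burst duration (first to last spike within a single-electrode burst) between 40-min recordings before and after compound. Cultures were primary rat cortical neurons on MEAs, dosed at 0.03-40 uM on DIV 13 or 15.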
# [6] = CCTE_Shafer_MEA_acute_per_burst_spike_number_mean: CCTE's Neural Acute Assay for Average Number of Spikes Per Burst, Shafer Lab (AID 2284015);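 further: hits are decreases in mean spikes per burst versus baseline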
# How it was run: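 Read-out: percent change in mean spikes per burst, each well's post-exposure 40-min recording versus its own 40-min baseline. Rat cortical cultures, DIV 13 or 15, compounds 0.03-40 uM; DMSO is negative control, loss-of-signal fitting.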
# [7] = CCTE_Shafer_MEA_acute_interburst_interval_mean: CCTE's Neural Acute Assay for Mean Interburst Interval, Shafer Lab (AID 2284016);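 further: percent change of mean interburst interval versus each well's own pre-dose baseline; curves fitted for decrease in interburst interval relative to DMSO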
# How it was run: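 Rat cortical cultures, DIV 13/15; 20 min equilibration, 40 min baseline, compound 0.03-40 uM, 40 min re-recording, 37 C. Spikes detected at 8x rms noise (300-5000 Hz band-pass). Endpoint: % change in interburst interval, fitted in loss direction vs DMSO.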
# [8] = CCTE_Shafer_MEA_acute_burst_percentage_mean: CCTE's Neural Acute Assay for Percentage of Spikes in a Burst, Shafer Lab (AID 2284017);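 on AC50: curve fitted for loss of signal so potency reflects decreased burst percentage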
# How it was run: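 Rat cortical cultures, DIV 13/15, 37 C. Spikes detected at 8x rms noise (300-5000 Hz band-pass). Burst spikes/total spikes averaged across electrodes per well; % change post- vs pre-treatment (40 min each), loss-of-signal fit vs DMSO.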
# [9] = CCTE_Shafer_MEA_acute_burst_percentage_std: CCTE's Neural Acute Assay for Standard Deviation of Burst Percentage, Shafer Lab (AID 2284018);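 further: fitted in the negative direction so actives lower burst percentage SD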
# How it was run: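 Value is percent change from baseline in the across-electrode SD of spikes-in-bursts percentage, wells with >/= 10 active electrodes. Acute 40-min exposure to 0.03-40 uM on DIV 13 or 15 rat cortical cultures, recorded at 37 C after 40-min baseline.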
# [10] = CCTE_Shafer_MEA_acute_per_network_burst_spike_number_mean: CCTE's Neural Acute Assay for Average Number of Spikes in a Network Burst, Shafer Lab (AID 2284019)
# How it was run: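 Read-out is mean spike count per network burst, taken as percent change between a 40-min pre-exposure and a 40-min post-exposure recording per well. Rat primary cortical neurons on MEAs at 37 C, DIV 13 or 15; compounds at 0.03-40 uM.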
# [11] = CCTE_Shafer_MEA_acute_per_network_burst_spike_number_std: CCTE's Neural Acute Assay for Standard Deviation of Number of Spikes in a Network Burst, Shafer Lab (AID 2284020);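 further: fitted for decrease in spike-number SD versus DMSO so actives lower it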
# How it was run: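 Spontaneous network activity of primary rat cortical neurons is recorded extracellularly before and after a 40-min compound exposure (0.03-40 uM) at 37 C. The endpoint is the well's percent change in burst spike-number SD.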
# [12] = CCTE_Shafer_MEA_acute_per_network_burst_electrodes_number_mean: CCTE's Neural Acute Assay for Mean Number of Electrodes in a Network Burst, Shafer Lab (AID 2284021);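 further: curves fitted for decreases only so hits reduce electrodes per burst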
# How it was run: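 Cultures of rat cortex neurons were exposed on DIV 13 or 15 to compounds at 0.03-40 uM in at least three wells each. Activity over 40 min before and 40 min after exposure at 37 C gave the percent change in electrodes per network burst.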
# [13] = CCTE_Shafer_MEA_acute_network_burst_percentage: CCTE's Neural Acute Assay for Percentage of Network Bursts, Shafer Lab (AID 2284022);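 further: curves fitted for loss so actives lower network burst percentage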
# How it was run: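 Cortical neurons from rat were grown over microelectrode arrays and used on day 13 or 15 in vitro. Wells with at least 10 active electrodes received test chemical at 0.03-40 uM. Activity during 40 min of exposure was compared with the preceding 40-min baseline.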
# [14] = CCTE_Shafer_MEA_acute_cross_correlation_area: CCTE's Neural Acute Assay for Area of Cross Correlation, Shafer Lab (AID 2284024);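 further: area under pooled inter-electrode spike cross-correlation near zero lag as percent change from own baseline; curves fitted for loss of cross-correlation area so actives lower synchrony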
# How it was run: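 Acute exposure of mature rat cortical networks (day 13 or 15 post-plating) to 0.03-40 uM compound. Spontaneous spiking on MEA, 40 min pre- and post-dose at 37 C.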
# [15] = CCTE_Shafer_MEA_acute_cross_correlation_HWHM: CCTE's Neural Acute Assay for Cross Correlation at Half Width at Half Maximum, Shafer Lab (AID 2284026);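 further: percent change per well from pre-dose baseline in spike cross-correlogram half width; hits are a decrease in cross-correlogram half width relative to DMSO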
# How it was run: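 Primary cortex (rat), MEA, DIV 13/15; compound 0.03-40 uM; 40 min pre + 40 min post at 37 C; spike threshold 8x rms; wells need ≥10 active electrodes; endpoint = % change in cross-correlogram HWHM vs baseline, DMSO negative control.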
# [16] = CCTE_Shafer_MEA_acute_synchrony_index: CCTE's Neural Acute Assay for Synchrony, Shafer Lab (AID 2284027);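 further: network synchrony index of spontaneous spiking in primary rat cortical neurons on MEAs; fitted for loss of signal so actives lower synchrony relative to DMSO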
# How it was run: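 Primary rat cortical neurons on 48-well MEAs, dosed at 0.03–40 uM on DIV 13 or 15. Spikes are recorded for 40 min at 37C before and after exposure, and synchrony index (0–1) is expressed as percent change from baseline per well.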
# [17] = CCTE_Deisenroth_AIME_384WELL_CTox_Active: Cytotoxicity Assessment (CTOX) in CCTE's 384-well Estrogen Receptor Transactivation Assay with AIME metabolic competence (metabolism positive), Deisenroth Lab (AID 2284037; active means hit-call score of the fitted dose curve at least 0.9, where 1 is the maximum;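 further: chemicals first conditioned 2 h by alginate-bound induced rat liver S9 before cells; activity means signal loss indicating cell death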)
# How it was run: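 Cytotoxicity in VM7Luc4E2 breast cells, 24 hour, measured as protease-substrate fluorescence loss, after 2-hour metabolic conditioning with induced rat hepatic S9 in alginate microspheres. Concentrations 0.002 - 200 uM, 10 points, bidirectional fitting.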
# [18] = CCTE_Shafer_MEA_dev_firing_rate_mean: CCTE's Neural Network Formation Assay for Mean Firing Rate, Shafer Lab (AID 2284031);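 on AC50: curve fitted for loss of firing so AC50 reflects decreased mean firing rate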
# How it was run: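 Primary rat cortical neurons on 48-well MEA plates, exposed from plating day 0 with dosing renewed on DIV 5 and 9. Mean well firing rate over active electrodes, recorded days 5, 7, 9, 12, summarised as trapezoidal AUC.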
# [19] = CCTE_Shafer_MEA_dev_per_burst_spike_percent: CCTE's Neural Network Formation Assay for Percent of Spikes in a Burst, Shafer Lab (AID 2284032);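 on AC50: fitted as a decrease in burst spike percentage below DMSO baseline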
# How it was run: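 Rat primary cortical neurons on 16-electrode MEA wells, dosed from plating day 0 for 12 days with renewal on DIV 5 and 9; spikes-in-bursts percentage averaged over bursting electrodes, collapsed as AUC across days 5, 7, 9, 12; loss direction versus DMSO.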
compound,measurement,setting,value
CC(COc1ccc(Oc2ccccc2)cc1)Oc1ccccn1 (centres undefined),outcome,[1],inactive
same,outcome,[2],inactive
same,outcome,[3],inactive
same,outcome,[4],inactive
same,AC50,[5],20 µM (active)
same,AC50,[6],10.2 µM (active)
same,outcome,[7],inactive
same,AC50,[8],10.3 µM (active)
same,AC50,[9],20 µM (active)
same,outcome,[10],inactive
same,AC50,[11],10.1 µM (active)
same,AC50,[12],20 µM (active)
same,AC50,[13],32.7 µM (active)
same,outcome,[14],inactive
same,AC50,[15],8.8 µM (active)
same,AC50,[16],20 µM (active)
same,outcome,[17],inactive
CNC(=O)ON=C(SC)C(=O)N(C)C,outcome,[1],inactive
same,outcome,[2],inactive
same,outcome,[3],inactive
same,outcome,[4],inactive
same,outcome,[5],inactive
same,outcome,[6],inactive
same,outcome,[7],inactive
same,outcome,[8],inactive
same,outcome,[9],inactive
same,outcome,[10],inactive
same,outcome,[11],inactive
same,outcome,[12],inactive
same,outcome,[13],inactive
same,outcome,[15],inactive
same,outcome,[16],inactive
CCCSP(=O)(OCC)Oc1ccc(Br)cc1Cl (centres undefined),outcome,[1],inactive
same,outcome,[2],inactive
same,outcome,[3],inactive
same,outcome,[18],inactive
same,outcome,[19],inactive
same,outcome,[17],inactive
O=C(O)c1cc(Oc2ccc(C(F)(F)F)cc2Cl)ccc1[N+](=O)[O-],outcome,[1],inactive
same,outcome,[2],inactive
same,outcome,[3],inactive
same,outcome,[4],inactive
same,outcome,[5],inactive
same,outcome,[6],inactive
same,outcome,[7],inactive
same,outcome,[8],inactive
same,outcome,[9],inactive
same,outcome,[10],inactive
same,outcome,[11],inactive
same,outcome,[12],inactive
same,outcome,[13],inactive
same,outcome,[14],inactive
same,outcome,[15],inactive
same,outcome,[16],inactive
same,outcome,[17],inactive
N#CSCSC#N,outcome,[1],inactive
same,outcome,[2],inactive
same,AC50,[3],92.6 µM (active)
same,outcome,[4],inactive
same,outcome,[5],inactive
same,outcome,[6],inactive
same,AC50,[7],30.5 µM (active)
same,AC50,[8],27 µM (active)
same,outcome,[9],inactive
same,outcome,[10],inactive
same,outcome,[11],inactive
same,outcome,[12],inactive
same,AC50,[13],30.5 µM (active)
same,outcome,[14],inactive
same,outcome,[15],inactive
same,AC50,[16],28.4 µM (active)
same,outcome,[17],inactive
CCC(=NOC/C=C/Cl)C1=C(O)CC(C2CCOCC2)CC1=O (centres undefined),outcome,[1],inactive
same,outcome,[2],inactive
same,outcome,[17],inactive
Nc1nc(N)nc(NC2CC2)n1,outcome,[1],inactive
same,outcome,[2],inactive
same,outcome,[3],inactive
same,outcome,[17],inactive
CCOC(=O)CC(SP(=O)(OC)OC)C(=O)OCC (centres undefined),outcome,[1],inactive
same,outcome,[2],inactive
same,outcome,[4],inactive
same,outcome,[5],inactive
same,outcome,[6],inactive
same,outcome,[7],inactive
same,outcome,[8],inactive
same,outcome,[9],inactive
same,outcome,[10],inactive
same,outcome,[11],inactive
same,outcome,[12],inactive
same,outcome,[13],inactive
same,outcome,[14],inactive
same,outcome,[15],inactive
same,outcome,[16],inactive
same,outcome,[18],inactive
same,outcome,[19],inactive
CCOP(=S)(OCC)SCCSCC,outcome,[1],inactive
same,outcome,[2],inactive
same,outcome,[4],inactive
same,outcome,[5],inactive
same,outcome,[6],inactive
same,outcome,[7],inactive
same,outcome,[8],inactive
same,outcome,[9],inactive
same,outcome,[10],inactive
same,outcome,[11],inactive
same,AC50,[12],2.98 µM (active)
same,outcome,[13],inactive
same,outcome,[14],inactive
same,AC50,[15],8.93 µM (active)
same,outcome,[16],inactive
same,outcome,[18],inactive
same,outcome,[19],inactive
CCOP(=O)(NC(C)C)Oc1ccc(SC)c(C)c1 (centres undefined),outcome,[1],inactive
same,outcome,[2],inactive
same,outcome,[3],inactive
same,outcome,[4],inactive
same,outcome,[5],inactive
same,outcome,[6],inactive
same,outcome,[7],inactive
same,AC50,[8],30.2 µM (active)
same,outcome,[9],inactive
same,outcome,[10],inactive
same,outcome,[11],inactive
same,outcome,[12],inactive
same,outcome,[13],inactive
same,outcome,[14],inactive
same,outcome,[16],inactive
same,AC50,[18],22 µM (active)
same,outcome,[18],inactive
same,AC50,[19],40.7 µM (active)
same,outcome,[19],inactive
CCCSP(=O)(OCC)SCCC,outcome,[1],inactive
same,outcome,[2],inactive
same,outcome,[3],inactive
same,outcome,[18],inactive
same,AC50,[19],50 µM (active) and 50.5 µM (active)
CON=C(C(=O)OC)c1ccccc1CON=C(C)c1cccc(C(F)(F)F)c1,outcome,[1],inactive
same,outcome,[2],inactive
same,AC50,[4],0.191 µM (active)
same,outcome,[5],inactive
same,AC50,[6],0.767 µM (active)
same,AC50,[7],4.19 µM (active)
same,AC50,[8],1.12 µM (active)
same,outcome,[9],inactive
same,outcome,[10],inactive
same,AC50,[11],0.59 µM (active)
same,AC50,[12],13.5 µM (active)
same,AC50,[14],0.162 µM (active)
same,AC50,[15],0.278 µM (active)
same,AC50,[16],2.25 µM (active)
same,AC50,[18],639 nM (active) and 964 nM (active)
same,AC50,[19],1.11 µM (active) and 1.32 µM (active)
same,AC50,[17],19.8 µM (active)
COc1cc(OC)nc(Sc2cccc(Cl)c2C(=O)O)n1,outcome,[1],inactive
same,outcome,[2],inactive
same,outcome,[4],inactive
same,outcome,[5],inactive
same,outcome,[6],inactive
same,outcome,[7],inactive
same,outcome,[8],inactive
same,outcome,[9],inactive
same,outcome,[10],inactive
same,outcome,[11],inactive
same,outcome,[12],inactive
same,outcome,[13],inactive
same,outcome,[14],inactive
same,outcome,[15],inactive
same,outcome,[16],inactive
Cc1ccn2nc(S(=O)(=O)Nc3c(F)cccc3F)nc2n1,outcome,[1],inactive
same,outcome,[2],inactive
same,outcome,[4],inactive
same,outcome,[5],inactive
same,outcome,[6],inactive
same,outcome,[7],inactive
same,outcome,[8],inactive
same,outcome,[9],inactive
same,outcome,[10],inactive
same,outcome,[11],inactive
same,outcome,[12],inactive
same,outcome,[13],inactive
same,outcome,[14],inactive
same,outcome,[15],inactive
same,outcome,[16],inactive
